The results in this text go back to PubChem BioAssay (EPA / NIEHS).

As a reminder, the AC50 is the concentration at which the activity in the assay is half-maximal.

Inconclusive results are not listed. Calls of active or inactive are those of the source. How the source made its calls, unless noted: active means hit-call score of the fitted dose curve at least 0.9, where 1 is the maximum; inconclusive means response in the unintended direction; inactive means score below 0.9.

Assay [1] in a line: ATG_TAL_CIS: Attagene CIS-FACTORIAL HepG2 Assay for human TAL Basal Promoter (AID 2282966; active means hit-call score of the fitted dose curve at least 0.9, where 1 is the maximum; inactive means score below 0.9;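 further: background control endpoint measuring basal TAL promoter reporter mRNA not a specific factor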). The note with it: HepG2 Attagene cis-factorial TAL promoter reporter; actives raise or lower the signal. The method, boiled down: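 Endogenous transcription-factor activity is sensed in HepG2 cells through transfected cis-promoter reporter constructs. After 24 h dosing, reporter transcripts are quantified by RT-PCR and capillary electrophoresis. Gain or loss of signal is fitted relative to DMSO.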

A short description of assay [2]: ATG_TGFb_CIS: Attagene CIS-FACTORIAL HepG2 Assay for human Transforming Growth Factor (TGF) (AID 2282967; active means hit-call score of the fitted dose curve at least 0.9, where 1 is the maximum; inactive means score below 0.9). The note with it: HepG2 Attagene CIS TGFb reporter, mRNA transcription; actives raise or lower the signal. Summed up: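 Transient MRTU transfection of HepG2 (FuGene 6). Dose 24 h. TriZol RNA, oligo(dT) RT, PCR, 6-FAM primer extension, HpaI cut, CE. Bidirectional fit, DMSO = baseline.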

The nature of assay [3]: ATG_VDRE_CIS: Attagene CIS-FACTORIAL HepG2 Assay for human Vitamin D Receptor Element (VDRE) (AID 2282968; active means hit-call score of the fitted dose curve at least 0.9, where 1 is the maximum; inactive means score below 0.9). Conditions: HepG2 VDRE cis-reporter transcription, actives raise or lower the signal. The method, boiled down: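 Compounds were applied for 24 h to HepG2 cells transfected with promoter-regulated reporter units. Total RNA was reverse-transcribed, and reporter amplicons were fluorescently labelled and sized by capillary electrophoresis.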

In assay [4] the target is Nuclear receptor subfamily 1 group I member 3 (Homo sapiens) (UniProt Q14994). Nature of the assay: ATG_CAR_TRANS: Attagene TRANS-FACTORIAL HepG2 Assay for human Constitutive Androstane Receptor (CAR) (AID 2282969).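 Further: activators raise reporter mRNA above DMSO so AC50 marks induction.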 The note with it: HepG2 Attagene TRANS-FACTORIAL CAR reporter. Summed up:
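Transiently transfected HepG2, multiplex TRANS reporters (CAR-Gal4 chimera driving GAL4-UAS reporter). 24 h dosing. Readout: reporter transcript by RT-PCR + capillary electrophoresis, fluorescence intensity; positive direction vs DMSO.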

For assay [5], the target named is Estrogen receptor (Homo sapiens) (UniProt P03372). Description: ATG_ERa_TRANS: Attagene TRANS-FACTORIAL HepG2 Assay for human Estrogen Receptor alpha (ERa) (AID 2282970). The note with it: HepG2 Attagene TRANS ERa GAL4 reporter, mRNA. The method, boiled down: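 Transfected HepG2 cells carrying GAL4-UAS-driven reporter units were dosed for 24 hours. Total RNA was reverse-transcribed, reporter sequences PCR-amplified, FAM-labelled, HpaI-digested and resolved by capillary electrophoresis. Increases over DMSO control defined activity.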
Chain of Estrogen receptor (Homo sapiens) (P03372 whole entry, looked up, the tested form may be a part): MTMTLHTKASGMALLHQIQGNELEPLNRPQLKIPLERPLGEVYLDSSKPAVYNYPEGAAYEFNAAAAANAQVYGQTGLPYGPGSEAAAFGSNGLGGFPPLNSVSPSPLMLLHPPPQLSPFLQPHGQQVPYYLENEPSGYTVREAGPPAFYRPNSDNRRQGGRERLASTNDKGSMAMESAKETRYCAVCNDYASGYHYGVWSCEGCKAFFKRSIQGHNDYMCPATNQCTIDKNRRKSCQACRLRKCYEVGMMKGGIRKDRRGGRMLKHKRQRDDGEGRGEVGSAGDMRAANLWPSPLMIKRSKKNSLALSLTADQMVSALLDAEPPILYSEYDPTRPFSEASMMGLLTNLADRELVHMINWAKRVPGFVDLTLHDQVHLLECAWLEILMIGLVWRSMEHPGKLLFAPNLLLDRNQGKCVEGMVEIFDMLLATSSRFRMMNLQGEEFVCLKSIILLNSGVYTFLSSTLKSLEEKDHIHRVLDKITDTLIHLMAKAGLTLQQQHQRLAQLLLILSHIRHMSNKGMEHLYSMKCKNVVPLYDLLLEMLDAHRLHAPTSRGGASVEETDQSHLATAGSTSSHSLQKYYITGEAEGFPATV

The target in assay [6] is Steroid hormone receptor ERR1 (Homo sapiens) (UniProt P11474). Description: ATG_ERRa_TRANS: Attagene TRANS-FACTORIAL HepG2 Assay for human Estrogen-Related Receptor alpha (ERRa) (AID 2282971). The note with it: HepG2 Attagene TRANS reporter, ERRa transactivation. The method, boiled down:
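HepG2 cells were transiently transfected with multiple GAL4-UAS reporter units, then dosed with compound for 24 h. Total RNA was reverse-transcribed, reporter cDNA PCR-amplified and fluorescently labelled, and fragments resolved by capillary electrophoresis; induction was compared with DMSO.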

The target in assay [7] is X-box-binding protein 1 (Homo sapiens) (UniProt P17861). Description: ATG_Xbp1_CIS: Attagene CIS-FACTORIAL HepG2 Assay for human X-box Binding Protein 1 (XBP1) (AID 2282972; active means hit-call score of the fitted dose curve at least 0.9, where 1 is the maximum; inactive means score below 0.9). The note with it: HepG2 XBP1 cis-element reporter, Attagene multiplex; actives raise or lower the signal. The method, boiled down: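 Human hepatoma HepG2, cis-element reporter system, 24 h treatment; mRNA quantified by RT-PCR/CE fluorescence; fit relative to DMSO.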
Chain of X-box-binding protein 1 (Homo sapiens) (P17861 whole entry, looked up): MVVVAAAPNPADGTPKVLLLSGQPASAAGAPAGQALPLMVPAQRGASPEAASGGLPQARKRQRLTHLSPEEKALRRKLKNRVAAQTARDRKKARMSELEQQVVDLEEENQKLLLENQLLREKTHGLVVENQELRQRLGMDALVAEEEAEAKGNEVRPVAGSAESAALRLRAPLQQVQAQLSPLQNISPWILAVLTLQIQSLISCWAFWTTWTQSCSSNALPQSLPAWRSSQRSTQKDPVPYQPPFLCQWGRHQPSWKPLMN

Assay [8] is described as follows: ATG_M_19_TRANS: Attagene TRANS-FACTORIAL HepG2 Assay for M19 Transcription Factor (Internal Marker) (AID 2282974). Conditions: HepG2 Attagene TRANS-FACTORIAL M19 internal marker reporter. Summed up:
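Transfected HepG2 (GAL4-UAS MRTUs), 24 h compound, TriZol RNA, DNase-treated RT, reporter PCR, FAM label, HpaI digest, CE fluorescence; gain vs DMSO.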

Assay [9] can be described thus: ATG_GAL4_TRANS: Attagene TRANS-FACTORIAL HepG2 Assay for GAL4 (Internal Marker) (AID 2282976). The note with it: HepG2 Attagene TRANS GAL4 internal marker reporter. Summed up: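 Fluorescence from capillary electrophoresis of labelled RT-PCR products quantifies reporter mRNA induction after 24 h dosing of HepG2 cells carrying transfected GAL4-UAS reporter transcription units. Vehicle DMSO serves as baseline.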

The target of assay [10] is Bile acid receptor (Homo sapiens) (UniProt Q96RI1). Nature of the assay: ATG_FXR_TRANS: Attagene TRANS-FACTORIAL HepG2 Assay for Farnesoid X Receptor (FXR) (AID 2282979).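 Further: hits raise reporter mRNA above DMSO so AC50 marks FXR activation.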 The note with it: HepG2 Attagene TRANS FXR-GAL4 reporter transcription. Summed up:
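Chimeric FXR-GAL4 activity in transiently transfected human HepG2 liver cells is scored as induction of reporter mRNA after 24 h of dosing. Detection uses RT-PCR with fluorescent labelling and capillary electrophoresis, with DMSO serving as baseline.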

A short description of assay [11]: ATG_M_32_TRANS: Attagene TRANS-FACTORIAL HepG2 Assay for M32 Transcription Factor (Internal Marker) (AID 2282984).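 Further: transcript level of a background control reporter unit measured by RT-PCR and capillary electrophoresis.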 The note with it: HepG2 Attagene TRANS M32 internal marker reporter. Summed up:
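Internal-marker readout from a multiplexed transcription reporter panel. HepG2 cells were transfected with GAL4-UAS reporter units, treated 24 hours, and reporter transcript levels determined by fluorescence after RT-PCR and capillary separation.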

The target of assay [12] is Nuclear receptor subfamily 4 group A member 2 (Homo sapiens) (UniProt P43354). Nature of the assay: ATG_NURR1_TRANS: Attagene TRANS-FACTORIAL HepG2 Assay for human Nuclear Receptor Related Protein 1 (NURR1) (AID 2282985). Conditions: HepG2 Attagene TRANS reporter, mRNA readout. Summed up: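 Endpoint: reporter mRNA increase relative to DMSO. HepG2 cells transfected with reporter units, treated 24 h; RNA processed by RT-PCR, labelling, HpaI digestion and capillary electrophoresis.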
Chain of Nuclear receptor subfamily 4 group A member 2 (Homo sapiens) (P43354 whole entry, looked up): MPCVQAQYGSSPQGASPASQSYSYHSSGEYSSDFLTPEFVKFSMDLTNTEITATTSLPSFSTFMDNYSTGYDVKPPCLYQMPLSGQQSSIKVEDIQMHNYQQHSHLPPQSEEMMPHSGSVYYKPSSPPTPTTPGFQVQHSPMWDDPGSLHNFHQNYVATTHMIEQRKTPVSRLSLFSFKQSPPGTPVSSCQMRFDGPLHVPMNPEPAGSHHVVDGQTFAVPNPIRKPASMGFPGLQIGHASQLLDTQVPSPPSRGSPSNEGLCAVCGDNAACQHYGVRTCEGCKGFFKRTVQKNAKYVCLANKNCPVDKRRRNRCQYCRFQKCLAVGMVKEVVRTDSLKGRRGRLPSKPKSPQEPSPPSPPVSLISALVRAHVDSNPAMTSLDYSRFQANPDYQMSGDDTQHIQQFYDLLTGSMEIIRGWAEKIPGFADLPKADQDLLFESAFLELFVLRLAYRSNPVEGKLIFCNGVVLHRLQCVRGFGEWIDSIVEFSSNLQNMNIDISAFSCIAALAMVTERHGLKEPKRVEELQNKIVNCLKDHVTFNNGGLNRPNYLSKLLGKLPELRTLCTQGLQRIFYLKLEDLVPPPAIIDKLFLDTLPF

In assay [13] the target is Transcriptional activator Myb (Homo sapiens) (UniProt P10242). Nature of the assay: ATG_Myb_CIS: Attagene CIS-FACTORIAL HepG2 Assay for human Myeloblastosis (Myb) Proto-Oncogene Transcription Factor (AID 2282986; active means hit-call score of the fitted dose curve at least 0.9, where 1 is the maximum; inactive means score below 0.9). The note with it: HepG2 Attagene CIS-FACTORIAL Myb reporter transcription; actives raise or lower the signal. Summed up:
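After 24 h of compound dosing, total RNA from transfected HepG2 cells is reverse-transcribed and the reporter sequences amplified, labeled and separated by capillary electrophoresis. Values come from bidirectional fitting against DMSO.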

The target of assay [14] is Oxysterols receptor LXR-alpha (Homo sapiens) (UniProt Q13133). Nature of the assay: ATG_LXRa_TRANS: Attagene TRANS-FACTORIAL HepG2 Assay for human Liver X Receptor alpha (LXRa) (AID 2282980). The note with it: HepG2 Attagene TRANS reporter, LXRa transactivation. The method, boiled down:
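Transient HepG2 transfectants, 24 h dosing, RT-PCR/CE mRNA reporter quantitation; gain-of-signal vs DMSO.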

Assay [15] concerns the target Oxysterols receptor LXR-beta (Homo sapiens) (UniProt P55055). Nature of the assay: ATG_LXRb_TRANS: Attagene TRANS-FACTORIAL HepG2 Assay for human Liver X Receptor beta (LXRb) (AID 2282981). Conditions: HepG2 Attagene TRANS GAL4-LXRb reporter, mRNA. Summed up: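 Multiplexed reporter assay, HepG2, 24 h dosing. Fluorescence of labelled RT-PCR products after capillary electrophoresis gives transcript level; positive fitting direction relative to DMSO.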

Assay [16] in a line: ATG_M_06_TRANS: Attagene TRANS-FACTORIAL HepG2 Assay for M06 Transcription Factor (Internal Marker) (AID 2282983). The note with it: HepG2 Attagene TRANS M06 internal marker reporter. The method, boiled down:
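Human liver HepG2 cells bearing transiently transfected chimeric NR-GAL4 reporter units were treated with chemicals for 24 h. Total RNA was reverse-transcribed, reporter sequences amplified and labelled, then quantified by capillary electrophoresis. Activity was fitted upward relative to DMSO.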

Assay [17] has as its target Nuclear respiratory factor 1 (Homo sapiens) (UniProt Q16656). Nature of the assay: ATG_NRF1_CIS: Attagene CIS-FACTORIAL HepG2 Assay for human Nuclear Respiratory Factor 1 (NRF1) Orphan Gene (AID 2282987; active means hit-call score of the fitted dose curve at least 0.9, where 1 is the maximum; inactive means score below 0.9). The note with it: HepG2 NRF1 cis-element reporter, Attagene multiplex; actives raise or lower the signal. The method, boiled down:
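Measured: fluorescent reporter-specific RT-PCR products from transfected HepG2 cells, separated by capillary electrophoresis. Exposure lasted 24 h. Analysis used bidirectional curve fitting with DMSO as negative control.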

Assay [18] has as its target Hepatocyte nuclear factor 4-alpha (Homo sapiens) (UniProt P41235). Description: ATG_HNF4a_TRANS: Attagene TRANS-FACTORIAL HepG2 Assay for human Hepatocyte Nuclear Factor 4 alpha (HNF4a) (AID 2282982). The note with it: HepG2 HNF4a transactivation reporter, mRNA readout. Summed up:
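Endpoint reflects transcriptional activation of a GAL4-UAS reporter by an HNF4a-GAL4 chimera in transfected HepG2 cells, 24 h post-dosing. Fluorescence from RT-PCR products separated by capillary electrophoresis; DMSO baseline.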

In assay [19] the target is Glucocorticoid receptor (Homo sapiens) (UniProt P04150). Description: ATG_GR_TRANS: Attagene TRANS-FACTORIAL HepG2 Assay for human Glucocorticoid Receptor (GR) (AID 2282978).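 Further: activators score as hits since higher reporter transcript over DMSO is fitted.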 Conditions: HepG2 Attagene TRANS GR reporter, mRNA transcription. The method, boiled down: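 After 24 h incubation with test chemical, transfected HepG2 cells were lysed for RNA; reporter cDNA was amplified, FAM-labelled, HpaI-digested and sized on a capillary analyser. Signal gain relative to DMSO was scored.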

Chain of Oxysterols receptor LXR-beta (Homo sapiens) (P55055 whole entry, looked up, the tested form may be a part): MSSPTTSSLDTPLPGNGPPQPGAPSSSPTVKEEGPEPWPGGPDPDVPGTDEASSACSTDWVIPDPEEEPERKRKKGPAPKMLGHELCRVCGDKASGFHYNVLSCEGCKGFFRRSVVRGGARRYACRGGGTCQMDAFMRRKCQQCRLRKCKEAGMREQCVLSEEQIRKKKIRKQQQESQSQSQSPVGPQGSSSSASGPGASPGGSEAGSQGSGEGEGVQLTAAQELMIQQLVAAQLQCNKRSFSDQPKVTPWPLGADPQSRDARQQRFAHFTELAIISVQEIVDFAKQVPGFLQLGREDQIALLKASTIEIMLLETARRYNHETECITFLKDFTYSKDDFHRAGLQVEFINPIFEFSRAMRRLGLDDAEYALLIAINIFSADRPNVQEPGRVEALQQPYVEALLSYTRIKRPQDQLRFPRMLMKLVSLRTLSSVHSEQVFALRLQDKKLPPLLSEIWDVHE
Chain of Nuclear respiratory factor 1 (Homo sapiens) (Q16656 whole entry, looked up): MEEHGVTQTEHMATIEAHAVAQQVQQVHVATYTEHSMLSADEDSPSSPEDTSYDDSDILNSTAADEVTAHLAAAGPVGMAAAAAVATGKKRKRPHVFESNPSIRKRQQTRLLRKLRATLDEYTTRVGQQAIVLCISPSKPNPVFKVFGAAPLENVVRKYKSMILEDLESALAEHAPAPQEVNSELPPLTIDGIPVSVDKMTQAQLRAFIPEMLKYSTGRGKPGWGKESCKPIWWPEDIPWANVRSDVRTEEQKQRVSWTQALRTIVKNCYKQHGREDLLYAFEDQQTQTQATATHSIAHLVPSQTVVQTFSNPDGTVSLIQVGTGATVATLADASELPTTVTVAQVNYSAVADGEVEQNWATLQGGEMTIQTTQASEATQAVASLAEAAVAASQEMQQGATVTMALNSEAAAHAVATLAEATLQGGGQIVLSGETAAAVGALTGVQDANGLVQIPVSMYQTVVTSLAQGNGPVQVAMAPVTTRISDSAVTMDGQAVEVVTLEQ
Chain of Nuclear receptor subfamily 1 group I member 3 (Homo sapiens) (Q14994 whole entry, looked up, the tested form may be a part): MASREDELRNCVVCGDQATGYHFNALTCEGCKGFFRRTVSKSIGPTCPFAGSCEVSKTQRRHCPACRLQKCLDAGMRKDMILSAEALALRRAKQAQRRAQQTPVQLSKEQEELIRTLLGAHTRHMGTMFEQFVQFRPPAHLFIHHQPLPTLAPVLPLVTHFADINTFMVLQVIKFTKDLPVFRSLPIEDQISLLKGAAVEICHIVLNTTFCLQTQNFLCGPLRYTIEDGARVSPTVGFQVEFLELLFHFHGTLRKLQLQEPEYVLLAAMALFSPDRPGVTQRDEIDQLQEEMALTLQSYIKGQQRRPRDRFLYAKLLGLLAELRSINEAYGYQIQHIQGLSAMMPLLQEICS
Chain of Transcriptional activator Myb (Homo sapiens) (P10242 whole entry, looked up): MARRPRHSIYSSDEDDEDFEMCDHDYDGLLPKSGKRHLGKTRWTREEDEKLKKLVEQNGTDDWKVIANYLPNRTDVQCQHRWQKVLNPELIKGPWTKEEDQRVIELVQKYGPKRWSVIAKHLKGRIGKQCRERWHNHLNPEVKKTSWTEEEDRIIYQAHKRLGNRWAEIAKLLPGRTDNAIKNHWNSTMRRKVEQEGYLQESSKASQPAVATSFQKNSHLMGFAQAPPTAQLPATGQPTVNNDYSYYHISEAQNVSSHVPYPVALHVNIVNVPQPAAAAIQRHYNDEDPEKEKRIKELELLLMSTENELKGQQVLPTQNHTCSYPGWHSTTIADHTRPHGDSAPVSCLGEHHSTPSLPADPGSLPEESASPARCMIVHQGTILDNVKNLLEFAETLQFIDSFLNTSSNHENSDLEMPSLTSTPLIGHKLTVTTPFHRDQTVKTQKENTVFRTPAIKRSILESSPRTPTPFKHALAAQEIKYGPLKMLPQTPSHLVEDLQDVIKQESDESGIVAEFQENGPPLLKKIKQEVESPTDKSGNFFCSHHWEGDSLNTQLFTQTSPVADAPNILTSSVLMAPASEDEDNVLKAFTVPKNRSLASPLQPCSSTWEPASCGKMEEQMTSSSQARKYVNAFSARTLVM
Chain of Hepatocyte nuclear factor 4-alpha (Homo sapiens) (P41235 whole entry, looked up, the tested form may be a part): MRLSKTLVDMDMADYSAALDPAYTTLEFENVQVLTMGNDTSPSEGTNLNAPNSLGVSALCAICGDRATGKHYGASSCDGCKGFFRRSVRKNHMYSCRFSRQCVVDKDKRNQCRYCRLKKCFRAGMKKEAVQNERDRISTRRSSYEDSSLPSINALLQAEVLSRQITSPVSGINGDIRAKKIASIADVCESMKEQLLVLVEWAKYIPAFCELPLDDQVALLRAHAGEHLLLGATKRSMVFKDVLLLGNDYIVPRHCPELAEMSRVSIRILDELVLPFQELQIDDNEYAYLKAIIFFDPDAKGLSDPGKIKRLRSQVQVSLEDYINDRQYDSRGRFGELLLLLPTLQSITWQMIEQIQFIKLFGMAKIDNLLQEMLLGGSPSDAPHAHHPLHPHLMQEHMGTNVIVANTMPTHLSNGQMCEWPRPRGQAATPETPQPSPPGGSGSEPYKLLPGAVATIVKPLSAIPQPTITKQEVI
Chain of Oxysterols receptor LXR-alpha (Homo sapiens) (Q13133 whole entry, looked up): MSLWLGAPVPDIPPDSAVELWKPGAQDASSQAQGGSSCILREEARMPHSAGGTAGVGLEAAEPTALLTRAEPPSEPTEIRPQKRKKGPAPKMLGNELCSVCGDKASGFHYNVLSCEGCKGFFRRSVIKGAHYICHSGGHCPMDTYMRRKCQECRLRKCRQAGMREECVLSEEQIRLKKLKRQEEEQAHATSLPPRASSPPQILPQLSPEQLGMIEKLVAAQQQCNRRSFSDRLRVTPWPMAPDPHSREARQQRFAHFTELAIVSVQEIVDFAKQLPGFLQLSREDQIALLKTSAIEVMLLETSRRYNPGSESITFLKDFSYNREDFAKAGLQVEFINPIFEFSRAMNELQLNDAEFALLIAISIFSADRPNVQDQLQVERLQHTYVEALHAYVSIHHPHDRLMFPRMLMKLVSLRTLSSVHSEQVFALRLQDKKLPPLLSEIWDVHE
Chain of Steroid hormone receptor ERR1 (Homo sapiens) (P11474 whole entry, looked up, the tested form may be a part): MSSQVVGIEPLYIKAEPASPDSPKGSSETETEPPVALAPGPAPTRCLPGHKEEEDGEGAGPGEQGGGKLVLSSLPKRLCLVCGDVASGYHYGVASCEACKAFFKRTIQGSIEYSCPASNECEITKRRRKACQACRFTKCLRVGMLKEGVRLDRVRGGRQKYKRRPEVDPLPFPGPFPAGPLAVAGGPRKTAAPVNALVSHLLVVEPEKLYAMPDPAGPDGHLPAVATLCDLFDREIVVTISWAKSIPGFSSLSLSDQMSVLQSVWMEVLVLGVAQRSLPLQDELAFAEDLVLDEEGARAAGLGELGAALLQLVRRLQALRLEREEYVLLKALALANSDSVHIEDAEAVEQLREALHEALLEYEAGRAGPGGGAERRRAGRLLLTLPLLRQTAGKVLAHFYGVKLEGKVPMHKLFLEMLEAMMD

As to `CCOC(=O)N1CCC(=C2c3ccc(Cl)cc3CCc3cccnc32)CC1`, the AC50 was 8.84 µM (active) in [1], 1.37 µM (active) in assay [3] and 15.6 µM (active) in assay [12]. The call in assay [2], in assay [4], in [5], in assay [6], in [7] and in assay [8] was inactive. Also, the molecule was called inactive in assay [9], in assay [10], in assay [11] and in assay [13].

With `Cc1cc(C)c(C)c(O)c1`, the molecule was classed as inactive in [1], in [2], in assay [3], in assay [4], in [5] and in assay [6]. In addition, the call in assay [7], in assay [8], in [9], in assay [14], in assay [15] and in assay [16] was inactive. Also, the call in assay [11], in [12], in [13] and in assay [17] was inactive.

Take `[Cl][Bi]([Cl])([c]1ccccc1)([c]1ccccc1)[c]1ccccc1`: the result in [1], in assay [2], in assay [3], in assay [4], in assay [8] and in assay [15] was inactive. Moreover, the call in assay [18], in [11], in assay [12] and in assay [17] was inactive. The values for the AC50 in assay [5] and in [7] were 2.74 µM (active) and 6.04 µM (active), respectively.

Take `CN1C(=O)N(C)C(O)C1O` (stereo not given): the molecule was called inactive in assay [1], in assay [2], in assay [3], in assay [4], in [5] and in assay [7]. Also, the molecule was classed as inactive in [8], in assay [14], in assay [18] and in [17].

For the molecule `CCOC(=O)c1ccc(N(C)C)cc1`, the molecule was called inactive in assay [1], in assay [2], in assay [4], in [5], in assay [7] and in [8]. The molecule was called inactive in assay [19], in assay [15], in assay [18], in assay [11], in assay [12] and in assay [13]. In addition, the result in assay [17] was inactive. Also, the AC50 in [3] is 65.8 µM (active).
